Measured values from PubChem BioAssay AID1159580 (chemical genetic matrix, 2015).
Among all 5,500 compounds or so, about 2,000 (36%) were called active. Not shown: some 18% with an inconclusive outcome. Cut-off read from the data, not from the text of the source: active = normalized growth mostly below about 0.91 (no sharp cut-off); inconclusive = no clear call, values can overlap the other calls; inactive = mostly above about 0.92. The list shows a part of the results.

Experiment: chemical genetic growth profiling, strain panel (AID 1159580);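 note: tested at 20 µM; growth read once vehicle control cultures reached saturation at 30 °C; 1 = growth at the plate median or of vehicle wells; lower values mean less growth of the strain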
Settings: growth OD

Measured: normalized growth

COc1cc(OC)c2c(=O)c(O)c(-c3ccc(OC)c(OC)c3)oc2c1
inactive: S. cerevisiae deletion strains, locus YKL068W, hits give low values 0.994 | S. cerevisiae deletion strains, locus YKL085W, strain MDH1 (second series), hits give low values 1.05 | S. cerevisiae deletion strains, locus YKL085W, strain MDH1, hits give low values 1.05 | S. cerevisiae deletion strains, locus YKL160W, strain elf1, hits give low values 0.922 | S. cerevisiae deletion strains, locus YKR026C, strain gcn3, hits give low values 0.959 | S. cerevisiae deletion strains, locus YKR091W, strain srl3, hits give low values 0.953 | S. cerevisiae deletion strains, locus YLL001W, strain dnm1, hits give low values 0.906 | S. cerevisiae deletion strains, locus YLL026W, hits give low values 0.972 | S. cerevisiae deletion strains, locus YLL041C, strain sdh2, hits give low values 0.933 | S. cerevisiae deletion strains, locus YLR102C, strain apc9, hits give low values 0.929 | S. cerevisiae deletion strains, locus YLR113W, strain HOG1, hits give low values 0.944 | S. cerevisiae deletion strains, locus YLR258W, strain gsy2, hits give low values 0.917 | S. cerevisiae deletion strains, locus YLR370C, strain arc18, hits give low values 0.967 | S. cerevisiae deletion strains, locus YLR384C, strain iki3, hits give low values 0.942 | S. cerevisiae deletion strains, locus YML032C, strain rad52, hits give low values 0.91 | S. cerevisiae deletion strains, locus YML120C, strain ndi1, hits give low values 0.948 | S. cerevisiae deletion strains, locus YMR078C, strain ctf18, hits give low values 0.957 | S. cerevisiae deletion strains, locus YMR125W, strain sto1, hits give low values 0.982 | S. cerevisiae deletion strains, locus YMR129W, hits give low values 0.954 | S. cerevisiae deletion strains, locus YMR231W, strain pep5, hits give low values 0.973 | S. cerevisiae deletion strains, locus YNL071W, strain lat1, hits give low values 0.975 | S. cerevisiae deletion strains, locus YNL183C, strain NPR1, hits give low values 0.941 | S. cerevisiae deletion strains, locus YNL248C, strain rpa49, hits give low values 0.951 | S. cerevisiae deletion strains, locus YNL250W, strain rad50, hits give low values 1.01 | S. cerevisiae deletion strains, locus YNL271C, strain bni1, hits give low values 0.922 | S. cerevisiae deletion strains, locus YNL298W, strain CLA4, hits give low values 0.975 | S. cerevisiae deletion strains, locus YNL322C, strain KRE1 (second series), hits give low values 0.961 | S. cerevisiae deletion strains, locus YNR049C, strain mso1, hits give low values 0.968 | S. cerevisiae deletion strains, locus YOL012C, strain htz1 0.232 | S. cerevisiae deletion strains, locus YOR001W, strain rrp6, hits give low values 0.922 | S. cerevisiae deletion strains, locus YOR070C, strain gyp1, hits give low values 0.968 | S. cerevisiae deletion strains, locus YOR080W, strain dia2, hits give low values 0.942 | S. cerevisiae deletion strains, locus YOR231W, strain MKK1, hits give low values 0.991 | S. cerevisiae deletion strains, locus YOR265W, strain rbl2, hits give low values 0.94 | S. cerevisiae deletion strains, locus YOR316C, strain cot1, hits give low values 0.938 | S. cerevisiae deletion strains, locus YPL078C, strain atp4, hits give low values 0.958 | S. cerevisiae deletion strains, locus YPL256C, strain CLN2, hits give low values 0.969 | S. cerevisiae deletion strains, locus YPR119W, strain clb2, hits give low values 0.97 | S. cerevisiae deletion strains, locus YPR141C, strain kar3, hits give low values 0.996
active: S. cerevisiae deletion strains, locus YKL009W, strain mrt4, hits give low values 1.45 [resistant] | S. cerevisiae deletion strains, locus YKL190W, strain CNB1, hits give low values 0.202 | S. cerevisiae deletion strains, locus YKR001C, strain vps1, hits give low values 0.738 | S. cerevisiae deletion strains, locus YLR027C, strain aat2, hits give low values 0.92 | S. cerevisiae deletion strains, locus YLR039C, strain RIC1, hits give low values 0.227 | S. cerevisiae deletion strains, locus YLR058C, strain SHM2, hits give low values 0.295 | S. cerevisiae deletion strains, locus YLR221C, strain rsa3, hits give low values 0.865 | S. cerevisiae deletion strains, locus YLR262C, strain YPT6 (second series), hits give low values 0.655 | S. cerevisiae deletion strains, locus YLR262C, strain YPT6, hits give low values 0.374 | S. cerevisiae deletion strains, locus YLR268W, strain sec22, hits give low values 0.558 | S. cerevisiae deletion strains, locus YLR320W, strain mms22, hits give low values 0.853 | S. cerevisiae deletion strains, locus YLR342W, strain FKS1 (second series), hits give low values 0.341 | S. cerevisiae deletion strains, locus YLR342W, strain FKS1, hits give low values 0.875 | S. cerevisiae deletion strains, locus YLR357W, strain rsc2, hits give low values 0.705 | S. cerevisiae deletion strains, locus YLR371W, strain rom2, hits give low values 0.645 | S. cerevisiae deletion strains, locus YLR418C, strain cdc73, hits give low values 0.559 | S. cerevisiae deletion strains, locus YML016C, strain PPZ1, hits give low values 0.155 | S. cerevisiae deletion strains, locus YML124C, strain tub3, hits give low values 0.845 | S. cerevisiae deletion strains, locus YMR058W, strain fet3, hits give low values 0.35 | S. cerevisiae deletion strains, locus YMR205C, strain PFK2, hits give low values 0.696 | S. cerevisiae deletion strains, locus YMR223W, strain ubp8, hits give low values 0.759 | S. cerevisiae deletion strains, locus YMR307W, strain GAS1, hits give low values 0.381 | S. cerevisiae deletion strains, locus YNL067W, strain RPL9B, hits give low values 0.438 | S. cerevisiae deletion strains, locus YNL153C, strain GIM3, hits give low values 0.446 | S. cerevisiae deletion strains, locus YNL209W, strain ssb2, hits give low values 0.572 | S. cerevisiae deletion strains, locus YNL233W, strain BNI4, hits give low values 0.601 | S. cerevisiae deletion strains, locus YNL307C, strain MCK1, hits give low values 0.893 | S. cerevisiae deletion strains, locus YNR052C, strain pop2, hits give low values 0.761 | S. cerevisiae deletion strains, locus YOL147C, strain pex11, hits give low values 0.813 | S. cerevisiae deletion strains, locus YOR061W, strain CKA2, hits give low values 0.285 | S. cerevisiae deletion strains, locus YOR069W, strain VPS5, hits give low values 0.458 | S. cerevisiae deletion strains, locus YOR083W, strain WHI5, hits give low values 0.884 | S. cerevisiae deletion strains, locus YOR106W, strain vam3, hits give low values 0.616 | S. cerevisiae deletion strains, locus YOR136W, strain idh2, hits give low values 0.871 | S. cerevisiae deletion strains, locus YOR144C, strain elg1, hits give low values 0.788 | S. cerevisiae deletion strains, locus YOR184W, strain ser1, hits give low values 0.683 | S. cerevisiae deletion strains, locus YOR270C, strain vph1, hits give low values 0.716 | S. cerevisiae deletion strains, locus YOR290C, strain snf2, hits give low values 0.817 | S. cerevisiae deletion strains, locus YPL051W, strain arl3, hits give low values 0.763 | S. cerevisiae deletion strains, locus YPL106C, strain sse1, hits give low values 0.784 | S. cerevisiae deletion strains, locus YPL240C, strain hsp82, hits give low values 0.92 | S. cerevisiae deletion strains, locus YPL241C, strain CIN2, hits give low values 0.506 | S. cerevisiae deletion strains, locus YPR163C, strain tif3, hits give low values 0.838 | S. cerevisiae deletion strains, locus YPR167C, strain met16, hits give low values 0.78 | S. cerevisiae deletion strains, strain wtn01, hits give low values 0.66 | S. cerevisiae strains, strain wild type, hits give low values 0.102
